Screens (PubChem BioAssay)
MsrA act – bovine MsrA enzyme activators, primary screen, biochemical, absorbance, HTS; purified bovine MsrA, absorbance read-out; activation, % at 10.6 µM; hit rate 0.3% among 360,000; in the data active = activation above about 7.5%;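 also: 0% = vehicle and 100% = reference activator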
DAGLB inh – DAGLB lipase inhibitors, primary screen, biochemical, fluorescence, HTS. Diacylglycerol lipase-beta (Homo sapiens), Q8NCG7. HEK293T DAGLB membrane lysate, EnzChek fluorogenic substrate. inhibition, % at 5.17 µM. hit rate 0.059% among 340,000. AID 504411, 2011; in the data active = inhibition above about 34%;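 also: 0% = enzyme with vehicle and 100% = wells lacking enzyme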
Pemphigus Ab inh – inhibitors of pemphigus antibody binding to DSG3, primary screen, biochemical, bead-based, flow cytometry, scFv-GFP; binding (percent of control), % at 10 µM; DSG3-coupled beads, scFv-anti-DSG3-GFP binding; hits give low values; hit rate 0.48% among 310,000; Desmoglein-3 (Homo sapiens), P32926;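 active = binding more than 3 SD below its plate's average and above zero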;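 also: hits lower antibody fragment binding to DSG3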
Target sequence (P32926 whole entry, looked up, the tested form may be a part): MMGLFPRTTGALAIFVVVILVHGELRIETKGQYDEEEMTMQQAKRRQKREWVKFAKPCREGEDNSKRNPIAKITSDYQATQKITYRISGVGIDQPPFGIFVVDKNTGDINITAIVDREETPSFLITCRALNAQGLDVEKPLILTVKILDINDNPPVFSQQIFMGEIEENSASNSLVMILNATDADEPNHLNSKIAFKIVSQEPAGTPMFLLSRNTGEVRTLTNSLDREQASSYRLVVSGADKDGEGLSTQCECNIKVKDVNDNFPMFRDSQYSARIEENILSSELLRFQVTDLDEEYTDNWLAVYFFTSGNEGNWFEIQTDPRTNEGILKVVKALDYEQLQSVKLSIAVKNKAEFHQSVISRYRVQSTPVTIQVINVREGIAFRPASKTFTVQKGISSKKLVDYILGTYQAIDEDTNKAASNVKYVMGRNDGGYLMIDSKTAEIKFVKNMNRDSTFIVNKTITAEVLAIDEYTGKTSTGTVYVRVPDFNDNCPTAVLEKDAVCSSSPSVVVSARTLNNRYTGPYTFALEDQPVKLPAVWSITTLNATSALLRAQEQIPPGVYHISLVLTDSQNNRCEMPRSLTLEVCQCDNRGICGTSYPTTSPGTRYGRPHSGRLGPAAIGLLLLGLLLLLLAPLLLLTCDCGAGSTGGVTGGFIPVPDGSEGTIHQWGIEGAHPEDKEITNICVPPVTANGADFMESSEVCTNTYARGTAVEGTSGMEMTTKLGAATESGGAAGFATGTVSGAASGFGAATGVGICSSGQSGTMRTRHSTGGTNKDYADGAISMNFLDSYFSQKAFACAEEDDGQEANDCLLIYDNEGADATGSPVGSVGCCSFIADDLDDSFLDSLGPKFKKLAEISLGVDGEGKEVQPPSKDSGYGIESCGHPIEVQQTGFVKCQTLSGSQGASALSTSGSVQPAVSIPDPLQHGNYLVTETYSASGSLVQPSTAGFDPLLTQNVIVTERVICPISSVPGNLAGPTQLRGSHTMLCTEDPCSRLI
rCAG RNA binder – binders of r(CAG) RNA repeats, primary screen, biochemical, fluorescence | r(CAG) RNA repeat, TO-PRO-1 dye displacement fluorescence | inhibition, % at 3 µM | hit rate 1.3% among 370,000 | AID 651821, 2012;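 active = inhibition above the plate cutoff, the mean of all test compounds on that plate plus 3 SD, cut at about 35% in these data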;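 also: 0% = DMSO alone and 100% = 100 µM mitoxantrone as full dye displacement; higher means more dye released from RNA so lower well fluorescence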
NadD inh – inhibitors of S. aureus NadD, primary screen, biochemical, colorimetric, uHTS. Nicotinate-nucleotide adenylyltransferase NadD (Staphylococcus aureus N315). purified NadD enzyme, colorimetric absorbance read-out. inhibition, % at 20 µM. hit rate 0.78% among 360,000; in the data active = inhibition above about 26%
MsrA inhibitor – bovine MsrA enzyme inhibitors, primary screen, biochemical, absorbance, HTS. Methionine sulfoxide reductase A (Bos taurus). purified bovine MsrA, absorbance read-out. inhibition, % at 15.5 µM. hit rate 0.75% among 360,000. AID 651718, 2012; in the data active = inhibition above about 4.5%;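 also: 0% = vehicle wells with enzyme and 100% = reference inhibitor wells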
* hit, by the source's call; u = inconclusive; x = no result given; ! = a repeat was not active. Only some compounds are listed: those with a hit (about 3.2% of all), similar ones and a draw of the others.

SMILES	MsrA act	DAGLB inh	Pemphigus Ab inh	rCAG RNA binder	NadD inh	MsrA inhibitor
COc1ccc(C2=NCC(=O)N(CC(=O)NCc3ccco3)c3sc4c(c32)CCCC4)cc1	-9	3	76*	2	13	2
CCOC(=O)c1cc(C)sc1/N=C/C1C(=O)NC(=S)NC1=O	-15	-1	69*	-7	5	1
O=C(O)c1ccc(N=Cc2c(O)[nH]c(=O)[nH]c2=O)cc1	-3	-1	96	-2	2	4.6*
c1ccc(Cc2cnc(N3CCNCC3)nc2)cc1	x	x	x	2	x	1
CN(C)C1(c2nnnn2-c2ccc(Cl)cc2)CCCCC1	0	-5	103	-2	-1	0
O=c1[nH]c(=O)n(CCC2=CCCCC2)c(O)c1/C=N/Nc1cccc2ccccc12	-3	16	86	26	31*	1
O=c1[nH]c(O)c(C=Nc2ccc(F)c(Cl)c2)c(=O)[nH]1	-4	-2	105	0	-2	2
CCCCCn1c(=O)c(C(=O)NCc2ccccc2Cl)c(O)c2ccccc21	-2	-3	109	-5	-6	0
O=c1[nH]c(=S)n(Cc2ccc(F)cc2)c(O)c1C=NCCCn1ccnc1	-5	0	118	-3	-7	4.5*
CCN(CC)c1ccc(/C=C2/C(=O)NC(=O)N(CC3CCCO3)C2=O)cc1 (stereo unspecified)	-7	-1	133	-6	8	5.2*
CCC(C)N1C(=O)/C(=C/c2ccc3c(c2)CCN3CCCCl)C(=O)NC1=S (stereo unspecified)	-5	17	137	26	40*	2
Cc1ccc2c(c1)CC1(CN2C)C(=O)NC(=O)N(CCc2ccccc2)C1=O (stereo unspecified)	-9	2	116	11	5	0
CC1(C)CN2C(c3ccc(Cl)cc3)N2C1 (stereo unspecified)	-2	4	98	1	8	0
OC(c1ccc(F)cc1)C(c1ccccc1)N1CCOCC1 (stereo unspecified)	-6	1	23*	-5	-3	1
Cc1cccc(N2C(=O)NC(=O)/C(=C\c3ccc4c(c3)CCCN4Cc3ccccc3)C2=O)c1	-4	6	634	9	38*	2
Clc1cccc(N2Cc3cc(-c4ccccc4)ccc3-n3nncc3C2)c1	-5	x	x	9	33*	0
CC(c1ccccc1)n1cc(C(=O)NC2CCCC2)nn1 (stereo unspecified)	x	x	x	1	x	x
O=C1NC(=O)C(=Cc2ccc(SC3CCCCC3)o2)C(=O)N1	-2	17	95	31	36*	0
O=C1NC(=S)NC(=O)C1=Cc1ccc(Br)s1	1	4	100	2	46*	0
CCN(CC)C(=O)c1ccc2c(c1)C1C=CCC1C(C(=O)O)N2 (stereo unspecified)	-2	1	92	46*	19	2
COc1ccc(N=Nc2c(O)[nH]c(=S)[nH]c2=O)cc1	-4	6	98	-11	-4	0
N#CC1c2ccccc2-n2nncc2CN1S(=O)(=O)c1ccc(Cl)cc1 (stereo unspecified)	-9	-3	107	2	-3	0
C[N+]12CCC(CC1)C(C(O)(c1cccc(Cl)c1)c1cccc(Cl)c1)C2 (stereo unspecified)	-3	1	82*	0	-5	-1
CCC(C)n1c(O)c(C=NCCN2CCOCC2)c(=O)[nH]c1=S (stereo unspecified)	-10	-1	106	-3	-2	2
COc1ccc(OC)c(-n2c(O)c(C=Nc3c(C)n(C)n(-c4ccccc4)c3=O)c(=O)[nH]c2=O)c1	-4	1	93	-1	8	4
SMILES	MsrA act	DAGLB inh	Pemphigus Ab inh	rCAG RNA binder	NadD inh	MsrA inhibitor
O/N=C1\CCC2CN(C3CCCCC3)CC2C1 (stereo unspecified)	-8	0	12*	-1	-15	-1
COc1ccc(N2C(=O)/C(=C/c3ccc(C)o3)C(=O)NC2=S)c(OC)c1	-4	1	112	44*	-2	-1
O=c1[nH]c(=S)n(-c2cccc(Cl)c2)c(O)c1C=NCCN1CCNCC1	1	4	94	12	-5	3
NC(Cc1ccc(O)cc1)C(=O)NN=Cc1ccc(N(CCCl)CCCl)cc1 (stereo unspecified)	-6	1	113	8	14	7.7*
CN1C(=O)/C(=C\c2ccc(Br)s2)C(=O)NC1=S	-2	7	90	10	34*	0
NCC(O)c1cc(O)c(O)cc1F (stereo unspecified)	-8	2	x	2	4	-1
CC(C)(C)n1nnnc1C1CN=C(c2ccccc2)c2ccccc2N1 (stereo unspecified)	x	x	x	-1	x	x
CCOc1ccc(N2C(=O)/C(=C/c3ccco3)C(=O)NC2=S)cc1	-10	13	14*	x	87*	x
CC(c1ccccc1)[n+]1ccccc1 (stereo unspecified)	-2	1	101	-4	-5	0
CC(C)CC(N(C)C)C1(c2ccc(Cl)cc2)CCC1 (stereo unspecified)	-2	-1	79*!	-1	-7	1
N#Cc1cc2c(nc1SCC(=O)Nc1cc(Cl)cc(Cl)c1)C1CCN2CC1	-2	1	117	-3	-1	1
COc1ccc(Cc2cn(C)c(N)n2)cc1	x	x	x	4	x	x
COc1ccccc1-n1c(/C=C/c2ccc(O)cc2)nc2ccccc2c1=O	-2	0	114	5	8	4.6*
CN1C(=O)NC(=O)/C(=C/c2ccc([N+](=O)[O-])s2)C1=O	0	7	96	19	13	2
O=C(O)c1cc(S(=O)(=O)N2CC3CC(C2)c2cccc(=O)n2C3)ccc1F (stereo unspecified)	x	x	x	1	x	0
CCOc1ccc(N2C(=O)NC(=O)/C(=C\c3ccccc3[N+](=O)[O-])C2=O)cc1	-2	4	111	10	5	1
O=c1[nH]c(=S)n(C2CC2)c(O)c1/C=N/Nc1cccc2ccccc12	-3	14	111	34	30*	1
Cc1cc(N2CCNC[C@H]2C)ccc1N1CC[C@@H](O)C1	x	x	x	4	x	1
NP(=O)(OCC(F)(F)F)Oc1ccccc1 (stereo unspecified)	-2	-1	u	-1	7	0
O=C1NC(=O)C(=Cc2ccc(-c3cc(Cl)ccc3[N+](=O)[O-])o2)C(=O)N1	1	7	112	3	38*	3
O=c1c2ccccc2nc(/C=C/c2ccc(O)cc2)n1-c1ccccc1O	0	2	98	6	-3	3
NS(=O)(=O)c1ccc(-c2ccc(C=C3C(=O)NC(=O)NC3=O)o2)cc1	-12	-1	96	3	2	4
O=C(N/N=C/c1c(O)n(C2CCCCC2)c(=S)[nH]c1=O)c1ccccc1	-3	11	x	16	3	1
Cc1cccc(N2C(=O)NC(=O)/C(=C\c3cc(C)n(-c4sc5c(c4C#N)CCCC5)c3C)C2=O)c1C	-2	19	83	8	29*	0
